The supplement of paper PMC11417369
Over roughly 25,000 sequences, “ln(normalized median fluorescence intensity)” has its median near 9.7; the highest 2% begin near 11. Many of the other results were omitted from the sample, so the highest values are more common in it than they were.

test system: PfAP2-HC AP2 domain (GST-tagged); experiment: gcPBM binding intensity (ln(normalized median fluorescence intensity)); higher = stronger DNA binding
Method in brief: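 The binding buffer was 1× PBS containing 1% milk, 0.2 mg/ml BSA, 0.5% salmon testes DNA and 0.03% Triton X-100. In it, GST-tagged P. falciparum DNA-binding domains expressed in E. coli were applied for 1 h to an Agilent 4 × 180k array of primer-extended double-stranded 36-bp intergenic genomic probes plus negative controls. Binding intensity, read with Alexa488 anti-GST antibody and a 488 nm scan, is the highest Masliner-normalised natural-log median intensity across replicate spots of either probe orientation.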

| Sequence | gcPBM binding intensity (ln) |
| --- | --- |
| AAAAAAAAAAAATGTGCACACGCGTACAGACAAAAA [CACACA_site2005] | 10.3 |
| GGCATACACAGACACACACACACACCCACATATATA [CACACA_site591] | 11.2 |
| ATATAAATATAGTGTGCACACACATAATATATATAT [CACACA_site8713] | 10.4 |
| TATATAAATAGACACACACACACATATAAATAAATA [CACACA_site7855] | 10.7 |
| ATAAAACAAAAATATAAACACACATACATTGGTTTT [CACACA_site8809] | 10.1 |
| TATAAATATAGACACACACACACCAAAGCGTAGCGC [CACACA_site6179] | 10.3 |
| AAAAAGAAAAAACTTACACACATATATACACCCATG [CACACA_site8079] | 11.3 |
| TAACCATACATACATACACACACACCCACATATATA [CACACA_site8951] | 10.3 |
| CAATCAAATGGACACACACACACCTAAACATAAAAG [CACACA_site5524] | 10.5 |
| TTATTTATTTATTATAGTTCACTTGAAAATACAAGA [CACACA_negctrl_site1480] | 9.38 |
| AACTATAACTAAAAAAATCACATAAAATATTTTATT [TGCATGCA_negctrl_site363] | 9.46 |
| TATGTGTATTTATTTGCATGTTGGTTGTATTTTTTC [TGCATGCA_site479] | 10.4 |
| AATAAGTATACACATACACACACACCCAAAAAAAAA [CACACA_site8034] | 11 |
| ATAATATATACGTGTGTGCACATGACAAAAGCATAT | 10.6 |
| AAAAAACTTCACATATGTACTTAAAAAAAATTAAAA [XGTACX_site2368] | 9.43 |
| AAAAAAAACAGACACACACACATTCAATATAAAACA [CACACA_site41] | 11.3 |
| ATATTAAACAGACACACACACATATATTTATTTATA [CACACA_site7564] | 10.4 |
| ATTTGGCATAGACACACACACACACGCACGCACATA [CACACA_site6424] | 11.1 |
| TTCTTTTCTTCTACATGTACAAATATTATATATATA [XGTACX_site2996] | 9.97 |
| AATACTTACCAAAATACACACACACCCAAAATATAT [CACACA_site8559] | 10.3 |
| ATGAATTTTTCTCTACAAAAGGATATAATAAAAATA [XGTACX_negctrl_site461] | 9.37 |
| GTTATATAAACATATGCATGTGAAGTGTTTATTAAT [TGCATGCA_site183] | 9.8 |
| CATATATTTTGAAACACACACATATATAATATACAT [CACACA_site1158] | 10.4 |

| Sequence | gcPBM binding intensity (ln) |
| --- | --- |
| ATAATATATGAAAAAACGATTTTTTCATTTTAAATA [XGTACX_negctrl_site146] | 9.51 |
| TACACATACAGACATACACACATACACATATACACA [CACACA_site6918] | 10.5 |
| ATATAAATATTCCACACACACACAAAAAAAAAAAAA [CACACA_site7678] | 11 |
| TTTTCTTTTTTGAACTGTACGCGTAAATTTAAAAAG [XGTACX_site882] | 9.36 |
| TATATATACATATACACACACACACCCATATATATA [CACACA_site2246] | 11.1 |
| TGCATATGCATTATTTGTACATATGTAGATAATTAT [XGTACX_site6930] | 9.63 |
| CTAAGAAAAAATAAAGCACACAAATATTTTAAAAAC [CACACA_site9094] | 9.93 |
| ACCCATTTAACAAAATGTACATTATTATAATTACTT [XGTACX_site7105] | 9.72 |
| TAATTAAAATCATATACACACCCATATATATATATA [CACACA_site8524] | 10 |
| CATCATATAAATTCAAGTACAAGAAAAAGTAATATA [XGTACX_site2383] | 9.64 |
| AAATAAATGAAACACACACACACAAAAAAAAAAAAC [CACACA_site2625] | 10.9 |
| ATAATCCTTGGACACACACACACACTAGTAAATAAA [CACACA_site4423] | 11.3 |
| GAAATAAATATATATGCATGTACTTTAATATTATTA [TGCATGCA_site904] | 9.66 |
| ACCGTGGGAGGACACACACACACACCCACATATATA [CACACA_site4339] | 10.8 |
| AAAATATATTAAGGCACACACATACATATATATATA [CACACA_site3723] | 10.7 |
| ATATAAGAAATAAAGAAAAATGTGTTTTTTTTTTTT [XGTACX_negctrl_site396] | 9.6 |
| CATATACATACACATACACACATACACCCATACACA [CACACA_site8514] | 10.2 |
| TTATACGATAATATGACACACAATACAAAAATGTAA [CACACA_site1918] | 9.86 |
| TTTTAATTAAAACACACACACACATATATATATATA [CACACA_site2291] | 10.6 |
| TATGGTATATACAACACACACACATATGTATAAATA [CACACA_site6562] | 10.5 |
| ATGTAACACATATTTGGTACAGATAGATAAAAGTAT [XGTACX_site8291] | 9.87 |
| TTATAAATGAATAAATGTACAAAATATATATATATA [XGTACX_site8829] | 9.66 |
